# Experimental data reported in PubChem BioAssay (NCATS).
# Inconclusive results are not listed. Entries that show only a call come without a potency. Calls of active or inactive are those of the source. Calls follow the shape of the dose curve; as a rule, active = well fitted curve in the direction sought with a large enough effect; inconclusive = small, poorly fitted or top-dose-only effect, or another doubt; inactive = no such curve, though single readings can be large; an effect the other way counts as inactive or inconclusive.
# Molecular target: Dual specificity protein kinase CLK4 (Homo sapiens) (UniProt Q9HAZ1)
# Sequence (Q9HAZ1 whole entry, looked up): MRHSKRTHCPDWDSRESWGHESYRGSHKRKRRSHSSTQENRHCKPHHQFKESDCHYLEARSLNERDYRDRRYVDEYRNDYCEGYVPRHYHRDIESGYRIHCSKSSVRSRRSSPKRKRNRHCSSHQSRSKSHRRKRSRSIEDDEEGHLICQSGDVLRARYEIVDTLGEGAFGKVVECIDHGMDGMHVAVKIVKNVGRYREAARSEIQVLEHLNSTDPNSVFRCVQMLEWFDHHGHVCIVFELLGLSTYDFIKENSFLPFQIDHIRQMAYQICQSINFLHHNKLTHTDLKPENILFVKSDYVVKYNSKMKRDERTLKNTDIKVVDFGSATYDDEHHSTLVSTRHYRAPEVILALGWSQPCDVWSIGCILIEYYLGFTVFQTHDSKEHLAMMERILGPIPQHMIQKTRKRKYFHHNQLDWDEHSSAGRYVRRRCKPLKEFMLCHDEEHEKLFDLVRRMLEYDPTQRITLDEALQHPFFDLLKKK
# Assay: qHTS Assay for Inhibitors of CDC-like Kinase 4 (ADP-FP Assay) (AID 1795); also: nearly all actives have a fitted effect of over 60% in size; also: potency is read from the fitted curve at half-maximal effect
# Settings: Transcreener ADP fluorescence polarization; series mostly up to 50 µM
# Procedure, shortened: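 Kinase activity was measured as ADP production using Transcreener orange tracer (4 nM) and ADP antibody (1 ug/mL) fluorescence polarization, with ADP calculated from a calibration curve. The 1 h reaction contained 6.25 nM Clk4, 1 uM ATP and 100 uM RS peptide at pH 7.5 with Mg2+.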
row,SMILES,Potency
1,COc1cccc(-c2nc(NCc3ccc(OC)cc3OC)c3ccccc3n2)c1,inactive
2,COc1ccc(CNc2nc(-c3ccc4c(c3)OCO4)nc3ccccc23)c(OC)c1,inactive
3,COc1cccc(Cn2c(=O)c(-c3ccc(Cl)cc3)nc3cnc(OC)nc32)c1,inactive
4,COc1ccccc1CNc1nc(-c2cccnc2)nc2ccccc12,4.47 µM (active)
5,c1ccc(CNc2nc(-c3ccc4c(c3)OCO4)nc3ccccc23)cc1,inactive
6,CN(C)c1ncnc2ccc(-c3ccccc3C(F)(F)F)cc12,inactive
7,CN(C)c1ncc2nc(-c3cccs3)c(=O)n(-c3ccccc3)c2n1,inactive
8,N#CCCn1c(=O)c(-c2ccc(Cl)cc2)nc2cnc(Nc3ccccc3)nc21,inactive
9,COc1cccc(-c2nccc(NCc3cccs3)n2)c1,10 µM (active)
10,Cc1noc(C)c1-c1nc(Nc2ccc(F)cc2)c2ccccc2n1,inactive
11,Cc1nc2cnc(N(C)C)nc2n(-c2ccccc2)c1=O,inactive
12,COc1cccc(Nc2ncc3nc(-c4ccccc4)c(=O)n(C)c3n2)c1,inactive
13,Cn1cc(-c2nc3cnc(N4CCOCC4)nc3n(CCC#N)c2=O)c2ccccc21,inactive
14,CCNc1ncc2nc(-c3ccccc3)c(=O)n(C)c2n1,inactive
15,COc1ccc(-c2nc3cnc(Nc4cccc(OC)c4)nc3n(Cc3cccs3)c2=O)cc1,inactive
16,COCCn1c(=O)c(-c2cccs2)nc2cnc(N3CCOCC3)nc21,inactive
17,O=c1c(-c2ccccc2)nc2cncnc2n1-c1ccccc1,inactive
18,O=c1c(-c2cccs2)nc2cnc(N3CCOCC3)nc2n1CCc1ccccc1,inactive
19,COc1ccccc1-c1ccc2ncnc(N(C)Cc3ccco3)c2c1,2.82 µM (active)
20,Cn1c(=O)c(-c2ccccc2)nc2cnc(Nc3ccccc3)nc21,inactive
21,COc1cccc(Cn2c(=O)c(-c3ccc(Cl)cc3)nc3cnc(N4CCNCC4)nc32)c1,inactive

# Molecular target: Ubiquitin carboxyl-terminal hydrolase 1 (Homo sapiens) (UniProt O94782)
# Sequence (O94782 whole entry, looked up): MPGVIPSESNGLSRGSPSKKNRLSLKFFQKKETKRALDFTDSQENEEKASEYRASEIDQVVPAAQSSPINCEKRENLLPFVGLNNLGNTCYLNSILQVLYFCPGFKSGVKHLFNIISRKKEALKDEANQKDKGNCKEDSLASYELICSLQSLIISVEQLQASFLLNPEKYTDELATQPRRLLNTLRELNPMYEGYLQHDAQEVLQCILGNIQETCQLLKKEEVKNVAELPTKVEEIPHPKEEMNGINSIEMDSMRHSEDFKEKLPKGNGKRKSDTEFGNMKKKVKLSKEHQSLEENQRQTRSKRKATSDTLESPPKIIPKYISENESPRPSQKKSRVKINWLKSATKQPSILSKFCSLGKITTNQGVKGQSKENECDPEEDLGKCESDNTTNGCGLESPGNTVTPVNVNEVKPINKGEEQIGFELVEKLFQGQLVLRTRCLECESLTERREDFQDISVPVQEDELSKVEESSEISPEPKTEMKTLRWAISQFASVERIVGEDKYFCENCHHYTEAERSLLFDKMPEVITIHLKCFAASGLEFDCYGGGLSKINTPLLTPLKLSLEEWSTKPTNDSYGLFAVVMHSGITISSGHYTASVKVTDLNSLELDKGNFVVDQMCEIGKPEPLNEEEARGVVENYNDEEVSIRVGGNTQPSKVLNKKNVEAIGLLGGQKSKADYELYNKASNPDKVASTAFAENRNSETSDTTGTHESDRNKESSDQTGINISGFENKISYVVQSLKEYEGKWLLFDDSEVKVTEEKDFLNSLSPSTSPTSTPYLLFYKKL
# Assay: Inhibitors of USP1/UAF1: Pilot qHTS (AID 504865);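 also: rhodamine fluorescence freed from ubiquitin-rhodamine substrate followed over time; top concentration of the series differs between compounds; nearly all actives have a fitted effect of over 35% in size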
# Settings: purified USP1/UAF1, Ub-rhodamine cleavage fluorescence; series mostly up to 54.9 µM
# Procedure, shortened: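 Deubiquitinase activity followed as kinetic rhodamine fluorescence release from 150 nM Ub-Rho. 1 nM USP1/UAF1 with compound, after 15 min room-temperature preincubation, in HEPES pH 7.8 buffer containing TCEP, EDTA, BSA and Tween-20.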
row,SMILES,Potency
1,COc1ccc(CNc2ccnc(-c3cccc(C#N)c3)n2)c(OC)c1,inactive
2,COc1ccc(CNc2nc(-c3ccc4c(c3)OCO4)nc3ccccc23)c(OC)c1,inactive
3,COc1cccc(Cn2c(=O)c(-c3ccc(Cl)cc3)nc3cnc(OC)nc32)c1,inactive
4,COc1ccccc1CNc1nc(-c2cccnc2)nc2ccccc12,inactive
5,c1ccc(CNc2nc(-c3ccc4c(c3)OCO4)nc3ccccc23)cc1,inactive
6,CN(C)c1ncnc2ccc(-c3ccccc3C(F)(F)F)cc12,inactive
7,CN(C)c1ncc2nc(-c3cccs3)c(=O)n(-c3ccccc3)c2n1,inactive
8,N#CCCn1c(=O)c(-c2ccc(Cl)cc2)nc2cnc(Nc3ccccc3)nc21,inactive
9,Cc1noc(C)c1-c1nc(Nc2ccc(F)cc2)c2ccccc2n1,inactive
10,Cc1nc2cnc(N(C)C)nc2n(-c2ccccc2)c1=O,inactive
11,COc1cccc(Nc2ncc3nc(-c4ccccc4)c(=O)n(C)c3n2)c1,inactive
12,Cn1cc(-c2nc3cnc(N4CCOCC4)nc3n(CCC#N)c2=O)c2ccccc21,inactive
13,CCNc1ncc2nc(-c3ccccc3)c(=O)n(C)c2n1,inactive
14,COc1ccc(-c2nc3cnc(Nc4cccc(OC)c4)nc3n(Cc3cccs3)c2=O)cc1,inactive
15,COCCn1c(=O)c(-c2cccs2)nc2cnc(N3CCOCC3)nc21,inactive
16,O=c1c(-c2ccccc2)nc2cncnc2n1-c1ccccc1,inactive
17,c1csc(CNc2ccnc(-c3ccc4c(c3)OCO4)n2)c1,inactive
18,O=c1c(-c2cccs2)nc2cnc(N3CCOCC3)nc2n1CCc1ccccc1,inactive
19,COc1ccccc1-c1ccc2ncnc(N(C)Cc3ccco3)c2c1,inactive
20,Cn1c(=O)c(-c2ccccc2)nc2cnc(Nc3ccccc3)nc21,inactive
21,COc1cccc(Cn2c(=O)c(-c3ccc(Cl)cc3)nc3cnc(N4CCNCC4)nc32)c1,inactive

# System: not listed separately
# Assay: Primary qHTS for small molecule stabilizers of the endoplasmic reticulum resident proteome: Secreted ER Calcium Modulated Protein (SERCaMP) assay (AID 1508630)
# Settings: SH-SY5Y GLuc-SERCaMP (Gaussia luciferase released on ER calcium loss) secretion, thapsigargin, luminescence; series mostly up to 38.4 µM
# Procedure, shortened: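 The SH-SY5Y reporter protocol was run at 3 concentrations up to 38.3 uM (primary) or 11 concentrations (follow-up): 16 h compound, 100 nM thapsigargin for 4 h, then extracellular luciferase luminescence.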
row,SMILES,outcome
1,COc1ccc(C(=O)N2CCC3(CCN(Cc4cc(C(F)(F)F)cc(C(F)(F)F)c4)CC3)CC2)cc1,inactive
2,COc1ccc(CNc2ccnc(-c3cccc(C#N)c3)n2)c(OC)c1,inactive
3,O=c1c(-c2cc(F)cc(F)c2)nc2cnc(N3CCOCC3)nc2n1-c1ccccc1,inactive
4,c1ccc(CNc2ccnc(-c3ccc4c(c3)OCO4)n2)cc1,inactive
5,COc1cccc(-c2nc(NCc3ccc(OC)cc3OC)c3ccccc3n2)c1,inactive
6,COc1ccc(C(=O)N2CCC[C@@]3(CCN(Cc4cc(C(F)(F)F)cc(C(F)(F)F)c4)C3)C2)cc1,inactive
7,COc1ccc(CNc2nc(-c3ccc4c(c3)OCO4)nc3ccccc23)c(OC)c1,inactive
8,C=CC(C)(C)c1c2c(c(O)c3c(=O)c4ccc(O)c(O)c4oc13)C=CC(C)(C)O2,inactive
9,COc1ccc(-n2c(=O)c(-c3cccs3)nc3cnc(Nc4cccc(OC)c4)nc32)cc1,inactive
10,COc1cccc(Cn2c(=O)c(-c3ccc(Cl)cc3)nc3cnc(OC)nc32)c1,inactive
11,O=C(CCCCCN1C(=O)c2cccc3cccc(c23)C1=O)NO,inactive
12,COc1ccccc1CNc1nc(-c2cccnc2)nc2ccccc12,inactive
13,c1ccc(CNc2nc(-c3ccc4c(c3)OCO4)nc3ccccc23)cc1,inactive
14,CN(C)c1ncc2nc(-c3cccs3)c(=O)n(C3CC3)c2n1,inactive
15,CN(C)c1ncnc2ccc(-c3ccccc3C(F)(F)F)cc12,inactive
16,CN(C)c1ncc2nc(-c3cccs3)c(=O)n(-c3ccccc3)c2n1,inactive
17,COc1cccc(Cn2c(=O)c(-c3cccs3)nc3cnc(Nc4cccc(OC)c4)nc32)c1,inactive
18,O=C(c1csnn1)N1CCC2(CC1)CN(c1cccc(-c3ccccc3)c1)C2,inactive
19,COc1ccc(C(=O)N2CCC3(CCCN(Cc4cc(C(F)(F)F)cc(C(F)(F)F)c4)C3)CC2)cc1,inactive
20,N#CCCn1c(=O)c(-c2ccc(Cl)cc2)nc2cnc(Nc3ccccc3)nc21,inactive

row,SMILES,outcome
1,O=c1c(-c2ccc(F)cc2)nc2cnc(Nc3ccccc3)nc2n1Cc1cccs1,inactive
2,COc1cccc(-c2nccc(NCc3cccs3)n2)c1,inactive
3,Cc1c(CC(C)(C)C(=O)O)n(Cc2ccc(Cl)cc2)c2ccc(F)cc12,inactive
4,Cc1noc(C)c1-c1nc(Nc2ccc(F)cc2)c2ccccc2n1,inactive
5,Cc1nc2cnc(N(C)C)nc2n(-c2ccccc2)c1=O,inactive
6,COc1cccc(Nc2ncc3nc(-c4ccccc4)c(=O)n(C)c3n2)c1,inactive
7,Cn1cc(-c2nc3cnc(N4CCOCC4)nc3n(CCC#N)c2=O)c2ccccc21,inactive
8,CCNc1ncc2nc(-c3ccccc3)c(=O)n(C)c2n1,inactive
9,COc1ccc(-c2nc3cnc(Nc4cccc(OC)c4)nc3n(Cc3cccs3)c2=O)cc1,inactive
10,COCCn1c(=O)c(-c2cccs2)nc2cnc(N3CCOCC3)nc21,inactive
11,O=c1c(-c2ccccc2)nc2cncnc2n1-c1ccccc1,inactive
12,c1csc(CNc2ccnc(-c3ccc4c(c3)OCO4)n2)c1,inactive
13,COc1c(O)cc2oc3cc(O)c(CC=C(C)C)c(O)c3c(=O)c2c1CC=C(C)C,inactive
14,O=c1c(-c2cccs2)nc2cnc(N3CCOCC3)nc2n1CCc1ccccc1,inactive
15,COc1ccc(-c2nc3cnc(Nc4ccccc4)nc3n(CCC#N)c2=O)cc1,inactive
16,COC(=O)C1=C(C)NC(C)=C(C(=O)OCCSc2ccccc2)[C@@H]1C,inactive
17,COc1ccccc1-c1ccc2ncnc(N(C)Cc3ccco3)c2c1,inactive
18,Cn1c(=O)c(-c2ccccc2)nc2cnc(Nc3ccccc3)nc21,inactive
19,COc1cccc(Cn2c(=O)c(-c3ccc(Cl)cc3)nc3cnc(N4CCNCC4)nc32)c1,inactive
20,COc1ccc(C(=O)N2CCC3(CCCN(c4cccc(-c5ccccc5)c4)C3)CC2)cc1,inactive
